LGR2 antag = inhibitors of bursicon-induced Drosophila LGR2 receptor cAMP signaling | HEK293 LGR2, CRE-luciferase, bursicon-stimulated, 4 h | inhibition, % at 9.99 µM | hit rate 0.35% among 380,000 | AID 720647;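 active = drop in luminescence signal, shown as inhibition above about 50% in the replicate tests, limit read from the data, passing the limit was not always enough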;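 note: agonist challenge used bursicon conditioned medium at about half maximal strength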
CFTR F508del cor = CFTR F508del correction in bronchial cells. activity (quench increase), % at 7.58 µM. AID 720511. CFBE cells, YFP halide quenching; stimulated with forskolin plus potentiator P3; % fluorescence drop versus neutral controls. hit rate 0.36% among 350,000;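 active = mean added fluorescence quench of at least 8% versus neutral control, with both replicates also reaching 8%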;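 note: cells transiently co-express mutant CFTR-F508del with the halide-sensitive YFP; corrector assay measuring rescue of mutant channel to the surface after 24 h compound exposure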
PAX8 inh HTS = lowers PAX8-driven luciferase in RMG-I cells; RMG-I TPO-luciferase reporter, SteadyGlo, 24 h; inhibition, % at 12.6 µM; hit rate 1.2% among 360,000; AID 652154;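 active = mean replicate inhibition at least 60% with every replicate also reaching 60%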;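 note: luciferase light reporting Pax8 driven TPO promoter activity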
EWS-Fli inh = inhibitors of EWS/Fli oncoprotein transcriptional activity | inhibition, % at 12.6 µM | A673 NR0B1-luciferase reporter, viability-normalised | hit rate 0.67% among 350,000;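 active = mean inhibition of at least 50% after viability correction, with every replicate also passing that limit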;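 note: firefly luciferase signal divided by Alamar Blue viability fluorescence both relative to DMSO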
A number is an active result; . = inactive; / = no result shown. Shown are actives, neighbours in structure and some others; about 1.8% of the full set was active somewhere.

SMILES | LGR2 antag | CFTR F508del cor | PAX8 inh HTS | EWS-Fli inh
CCNC(=O)C[C@H]1CC[C@@H]2[C@H](COC[C@H](O)CN2C(=O)Nc2ccc(C(F)(F)F)cc2)O1 | . | . | . | .
CC(C)(C)OC(=O)NCCCC[C@H](NC(=O)c1[nH]cnc1C(=O)N[C@@H](Cc1ccccc1)C(=O)OC(C)(C)C)C(=O)OC(C)(C)C | . | . | 104 | .
O=C(Nc1ccccc1F)N[C@H]1CC[C@@H](CCNS(=O)(=O)c2ccc(F)cc2)O[C@H]1CO | . | . | / | .
COc1ccc(C(=O)N/N=C/c2ccc(N3CCOCC3)o2)cc1OC | . | . | . | .
COc1ccc(NC(=O)N[C@@H]2CC[C@H](CCn3cc(-c4ccc(F)cc4)nn3)O[C@@H]2CO)cc1 | . | . | . | .
Cn1c(N)c(C(=O)COC(=O)c2cc(S(=O)(=O)N3CCOCC3)ccc2F)c(=O)n(C)c1=O | . | . | . | 67.0
CCN1C/C(=C\c2cccc([N+](=O)[O-])c2)C(=O)/C(=C/c2cccc([N+](=O)[O-])c2)C1 | . | . | . | 82
C[C@H](NC(=O)c1nc[nH]c1C(=O)N[C@@H](Cc1ccccc1)C(=O)OC(C)(C)C)C(=O)OC(C)(C)C | . | . | . | .
CCOc1ccc2nc(NC(=O)c3ccccn3)sc2c1 | 89 | . | . | 70
COc1cc2sc3ccc(C#CC4(O)CCCCC4)cc3c(=O)c2cc1OC | 94.1 | . | . | .
O=C(c1ccc2c(c1)OCCO2)N1CCN(c2ccc(C(F)(F)F)cn2)CC1 | . | . | . | .
C/C(CC(=O)Nc1ccc(N(C)C)cc1)=N\NC(=O)c1ccc([N+](=O)[O-])cc1 | . | . | . | .
C[C@H]1CCCCO[C@H](CN(C)C(=O)NC2CCCCC2)[C@@H](C)CN([C@@H](C)CO)C(=O)c2cc(NC(=O)NC3CCCCC3)ccc2O1 | . | . | 66 | .
Cc1ccc(NC(=O)Cc2ccc(-n3cccc3)cc2)c(C)c1 | . | / | . | /
Cc1ccc(S(=O)(=O)N(C)C[C@H]2OCCCC[C@H](C)Oc3ccc(NS(=O)(=O)c4ccc(Cl)cc4)cc3C(=O)N([C@@H](C)CO)C[C@@H]2C)cc1 | . | . | 89 | .
O=C(Nc1cc2ccccc2oc1=O)c1ccccc1 | 89 | . | . | 74
Cc1cc(C(=O)CCC(=O)NC(C)c2ccc(S(N)(=O)=O)cc2)c(C)s1 (configuration not stated) | . | 8.8 | . | .
Cc1ccc(NC(=S)N2CCN(c3nccc(C(F)(F)F)n3)CC2)c(C)c1 | . | . | . | .
O=C1CCCC(=O)C1C(c1ccc(Cl)cc1)C1C(=O)CCCC1=O | . | . | . | .
Cc1cccc(/C(N)=N/OC(=O)c2ccc3c(c2)OCO3)c1 | 54 | / | . | /
O=C(Nc1ccccc1)N1CCCCN2[C@H](C1)[C@@H](c1ccc(-c3ccccc3)cc1)[C@@H]2CO | . | . | . | .
O=C(O)c1cccc(NC(=S)N/N=C/c2cccc(O)c2)c1 | 63 | . | . | .
O=C(Cc1ccccn1)NCC[C@H]1CC[C@@H](NC(=O)Nc2ccc(C(F)(F)F)cc2)[C@@H](CO)O1 | . | 31 | . | .
C[C@@H]1CCCCO[C@@H](CN(C)Cc2ccc(C(F)(F)F)cc2)[C@@H](C)CN([C@H](C)CO)C(=O)c2cc(NC(=O)Nc3ccc(C(F)(F)F)cc3)ccc2O1 | . | . | . | .
C[C@H](CO)N1C[C@H](C)[C@@H](CN(C)C(=O)Nc2cccc3ccccc23)OCCCC[C@H](C)Oc2ccc(NC(=O)NC3CCCCC3)cc2C1=O | . | . | . | .
C[C@@H]1CN([C@@H](C)CO)C(=O)c2cccc(NC(=O)Nc3ccc4c(c3)OCO4)c2O[C@@H]1CN(C)S(=O)(=O)c1ccc(F)cc1 | . | . | . | .
CC(=O)C1=C(C)Nc2ncnn2C1c1ccc(Br)cc1 (configuration not stated) | . | . | . | .

Screening results: PubChem, Broad Institute
